Screening results from PubChem.
GLP1R inv ag: qHTS of GLP-1 Receptor Inverse Agonists (Inhibition Mode); Glucagon-like peptide 1 receptor (Homo sapiens), P43220; HEK293 GLP-1R CRE-luciferase, luminescence, 24 h; GLP-1R form is constitutively active; Potency, µM (top dose mostly 38.3 µM), for inactives: at the highest dose activity change, negative = inhibition, usual class: inhibitors; hit rate 1.6% among 410,000; AID 624417, 2012; note: % is set by controls: 0 for no effect and ±100 for the full control effect; nearly all actives have a fitted effect of over 55% in size
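Luminescence readout: a drop in cAMP-driven luciferase signal flags inverse agonism at a constitutively active GLP-1R stably expressed in HEK293. Compound exposure lasted 24 hr at 37 deg C, 5% CO2.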
Glioma ERSR ind: qHTS for Inducers of the Endoplasmic Reticulum Stress Response (ERSR) in Human Glioma: qHTS; hit rate 0.02% among 420,000; Potency, µM, for inactives: at the highest dose activation, most hits filed as activators; U87-MG GRP78 promoter luciferase reporter, 16 h; note: series mostly up to about 76 µM; % of control where 0% means no effect; nearly all actives have a fitted effect of over 35% in size
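Stably transfected U87-MG glioma cells carrying a GRP78-based luciferase sensor; 16 h compound incubation. Luminescence end-point read 10 min after Bright-Glo addition at room temperature.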
PTHR1 ag: qHTS for PTHR1 Agonists: Primary Screen | hit rate 0.075% among 410,000 | Parathyroid hormone/parathyroid hormone-related peptide receptor (Homo sapiens), Q03431 | AID 743266, 2014 | HEK293 GP2 PTHR1 cells, GloSensor cAMP luminescence, 1 h | Potency, µM (titrated, usually from 115 µM), for inactives: top-dose activation, most hits filed as activators; note: nearly all actives have a fitted effect of over 55% in size
Target sequence (Q03431 whole entry, looked up): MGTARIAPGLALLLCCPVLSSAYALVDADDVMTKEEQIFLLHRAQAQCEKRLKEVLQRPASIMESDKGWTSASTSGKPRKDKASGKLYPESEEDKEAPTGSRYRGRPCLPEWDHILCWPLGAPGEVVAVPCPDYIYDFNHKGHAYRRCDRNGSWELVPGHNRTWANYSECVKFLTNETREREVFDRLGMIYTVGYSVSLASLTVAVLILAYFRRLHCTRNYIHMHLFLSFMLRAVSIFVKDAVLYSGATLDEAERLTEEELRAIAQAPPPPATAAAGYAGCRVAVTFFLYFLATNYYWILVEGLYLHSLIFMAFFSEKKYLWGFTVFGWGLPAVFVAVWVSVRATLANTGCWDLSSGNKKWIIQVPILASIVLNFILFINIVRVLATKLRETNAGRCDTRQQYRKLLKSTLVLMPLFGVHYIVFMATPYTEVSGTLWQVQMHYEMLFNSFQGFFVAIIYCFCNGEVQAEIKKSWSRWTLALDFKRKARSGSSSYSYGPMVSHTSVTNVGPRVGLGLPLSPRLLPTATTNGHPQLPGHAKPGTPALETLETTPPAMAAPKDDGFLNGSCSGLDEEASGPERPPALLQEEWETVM
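HEK-293-derived GP2 cells expressing PTHR1 and a GloSensor cAMP reporter, 3,000/well, plated overnight, given luciferin plus IBMX (each 0.5 mM as added) for 1 h at 37 °C, then compound for 1 h at 37 °C. Luminescence was read after 15 min at room temperature.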
GLS inh: qHTS for Inhibitors of Glutaminase (GLS). hit rate 0.21% among 410,000. GLS enzymatic activity, qHTS titration. Glutaminase kidney isoform, mitochondrial (Homo sapiens), O94925. Potency, µM (titrated, usually from 45.5 µM), for the others: at the highest dose activity change, negative = inhibition, most hits filed as inhibitors; note: % is set by controls: 0 for no effect and ±100 for the full control effect
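hKGA in 45 mM KH2PO4 pH 8.2, 0.02% Tween-20 with pin-transferred compounds; 1 mM L-glutamine (stock) plus glutamate oxidase/HRP/Amplex Red coupling added. Fluorescence read initially and after 30 min at RT.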
ALOX12 inh: Primary qHTS assay for inhibitors of human arachidonate 12S-lipoxygenase (ALOX12): Round 2. purified 12hLO, xylenol orange hydroperoxide absorbance. Potency, µM (top dose mostly 108 µM), without a hit: at the highest dose activity change, negative = inhibition, hits mostly inhibitors. hit rate 1.1% among 580,000. AID 1671190, 2021; note: % is set by controls: 0 for no effect and ±100 for the full control effect
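Purified human 12hLO (150 nM final) in 25 mM Hepes, 0.01% Triton X-100, pH 7.0 was preincubated 15 min at room temperature with compound. Then 40 uM arachidonic acid was added, 30 min. Hydroperoxide was read by Fe-XO absorbance ratio 573/405 nm.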
GLP-1R agonist: qHTS of GLP-1 Receptor Agonists. Glucagon-like peptide 1 receptor (Homo sapiens), P43220. HEK293 GLP-1R CRE-luciferase, luminescence, 4-6 h; cells express a hypersensitive GLP-1R form. Potency, µM (doses to about 45.6 µM), for the others: at the top dose activation, actives largely listed as activators. hit rate 0.007% among 380,000; note: % of control where 0% means no effect
* hit, by the source's call; i = inactive; ? = inconclusive; . = no result shown; ! = a repeat was not active; [ ] = dose if it differs, or a comment. Only some compounds are listed: those with a hit (about 2.3% of all), similar ones and a draw of the others. Calls come from the whole dose curve; as a rule, active = well fitted curve in the direction sought with a large enough effect; inconclusive = small, poorly fitted or top-dose-only effect, or another doubt; inactive = no such curve, though single readings can be large; an effect the other way counts as inactive or inconclusive. Potency is the fitted concentration of half-maximal effect.

SMILES	GLP1R inv ag	Glioma ERSR ind	PTHR1 ag	GLS inh	ALOX12 inh	GLP-1R agonist
FC(F)(F)c1cccc(CSc2nccc(-c3ccc(Cl)cc3)n2)c1	.	.	.	.	-2%	.
CCn1cc(-c2ccnc3cc(C(=O)O)nn23)c(C)n1	-19%	-2%	i	0%	?	7%
COC(=O)c1sc2nc(C)cc(C)c2c1N	85%	4%	-1%	8%	-8%	7%
O=C1c2ccccc2NC(c2cnc3ccccc3n2)N1c1ccccc1 (stereo unspecified)	.	.	.	.	-14%	.
Oc1ccc(C2C(c3ccccc3)=NN=C(c3ccc(Cl)cc3)N2O)c(O)c1 (stereo unspecified)	-29%	0%	-31%	17%	32µM*	-28%
Oc1ccc(/C=C/c2ccc3cccc(O)c3n2)cc1Br	10µM*	?	-1%	-1%	?	1%
C=CCn1c(-c2ccccn2)n[nH]c1=S	25%	-2%	i	-5%	10µM*	-5%
Cc1ccc(-n2c(CNc3ccc(C)c(Cl)c3)n[nH]c2=S)cc1	?	0%	-24%	11%	45µM*	1%
CSCC[C@@H]1NC(=O)c2cc(NC(=O)c3cccc4c3ccn4C)ccc2NC1=O	.	.	.	.	-1%	.
CCn1nc(C(=O)OCc2ccc3cc(OC)ccc3c2)c2ccccc2c1=O	.	.	.	.	4%	.
COc1ccc(CNC(=O)[C@H](C)NC(=O)c2cc3c(OC)ccc(OC)c3[nH]2)cc1	.	.	.	.	-11%	.
CCCCn1c(N)c(N(CC(C)C)C(=O)c2cc3c(s2)CCC(C)C3)c(=O)[nH]c1=O (stereo unspecified)	.	.	.	.	134%	.
Cc1ccc(CNC(=O)c2nn(-c3ccc(F)cc3)c3c2CCC3)cc1	.	.	.	.	-21%	.
CC(C)CC(c1nnnn1C(C)(C)C)N1CCN(Cc2ccccc2)CC1 (stereo unspecified)	-22%	-6%	-6%	-9%	10µM*	-4%
Cc1ccc(S(=O)(=O)CC(=O)N2CCN(c3cccc(C(F)(F)F)c3)CC2)cc1	1%	0%	-38%	2%	-28%	-3%
O=C(NCc1ccco1)C(c1ccncc1)N(C(=O)Cc1cccs1)c1ccccc1 (stereo unspecified)	4%	-1%	-6%	0%	-6%	8%
O=C(Cc1ccc(S(=O)(=O)N2CCCCC2)cc1)NCc1ccc(Cl)cc1	7.1µM*	-4%	-69%	3%	8%	22%
Cc1cc(C)n2nc(SC(C)C(=O)Nc3cc(Cl)ccc3Cl)nc2n1 (stereo unspecified)	.	.	.	.	0%	.
Cc1c(O)nc(SC2CC(=O)N(c3cc(Cl)cc(Cl)c3)C2=O)[nH]c1=O (stereo unspecified)	4%	-5%	-23%	-15%	5.6µM*	-2%
COc1cc(-c2nc(-c3ccc4c(c3)-c3ccccc3S4(=O)=O)c(-c3ccccc3)[nH]2)cc(OC)c1OC	1.6µM*	0%	-8%[57.5 µM]	0%	?	-2%
O=C(CSc1ncnc2sc3c(c12)CCCC3)Nc1ncc(Cl)cc1Cl	.	.	.	.	18%	.
Cc1cccc2c(=O)c(-c3ccc4c(c3)OCO4)c(NC(=O)c3ccccc3F)oc12	.	.	.	.	-6%	.
Cc1cccc(NC(=O)N2CCC3(CC2)SCC(=O)N3Cc2ccco2)c1	.	.	.	.	55%	.
Fc1cccc(Nc2nc(-c3ccccc3)no2)c1	.	.	.	.	35µM*	.
O=[N+]([O-])c1cnc(NS(=O)(=O)c2ccccc2[N+](=O)[O-])s1	.	.	.	.	40µM*	.
SMILES	GLP1R inv ag	Glioma ERSR ind	PTHR1 ag	GLS inh	ALOX12 inh	GLP-1R agonist
COc1ccccc1CCNC(=O)c1ccc(NC(=O)CC2SC(N3CCCC3)=NC2=O)cc1 (stereo unspecified)	4%	-3%	-33%	-11%	?	6%
CC[n+]1c(C)ccc2ccccc21	.	.	.	.	16µM*	.
CCCCCn1c(COc2ccccc2Cl)n[nH]c1=S	.	.	.	.	28µM*	.
Cc1ccsc1C(=O)N(Cc1ccco1)C1CC1	.	.	.	.	-2%	.
O=C(O)c1ccc(N/N=C/c2cn(Cc3ccc(F)cc3)c3ccccc23)cc1	?	-5%	-9%	11%	?	-3%
CCOc1ccc(C(=O)OCC(=O)N(Cc2ccccc2)Cc2ccccc2)cc1OC	10µM*	-1%	-44%	-2%	13%	5%
COc1cc(C(=O)NC(=S)Nc2ccc3ccccc3c2)cc(OC)c1OC	?	3%	i	3%	18µM*	4%
Cc1ccc(-c2nnn(CC(=O)N(Cc3ccco3)C(C(=O)NC(C)(C)C)c3ccc(C)o3)n2)o1 (stereo unspecified)	1.3µM*	-1%	-21%	-7%	-7%	0%
CC(C)NS(=O)(=O)c1cccc2nsnc12	-4%	-2%	i	2%	0%	-1%
Cc1cc(C)c2c(CN3CCN(Cc4ccccc4)CC3)cc(=O)oc2c1	?	-4%	i	-2%	14µM*!	0%
CCOC1CCN(C(=O)c2cc(-c3ccncc3)nc3ccccc23)CC1	.	.	.	.	10%	.
Cc1ccc(C2CC(=O)C3=C(C2)OC(N)=C(C#N)C3c2ccc(Cl)c(Cl)c2)cc1 (stereo unspecified)	.	.	.	.	40µM*	.
Cc1nn2c(c1-c1ccccc1-c1ccccc1)N(Cc1ccccc1)CCC2	.	.	.	.	6%[176 µM]	.
Cc1ccc(OCC(=O)Nc2ccc3c(c2)CCC3)c(C(=O)c2cc(C#N)c(=O)n(C3CC3)c2)c1	.	.	.	.	2%	.
CCOc1ccc2c(c1)cc(C(=O)NCc1ccco1)n2C	.	.	.	.	18µM*	.
O=C(O)c1cccc(N/N=C/c2cc(Br)cc(Br)c2O)c1	0%	-2%	-13%	3%	45µM*	-8%
O=C(c1ccncc1)N1CCCCCC1c1nnc(-c2ccccc2)o1 (stereo unspecified)	.	.	.	.	22%	.
Cc1cc(C)c(Nc2n[nH]c(=S)s2)cc1C	4%	-2%	i	18%	28µM*	1%
FC(F)(F)c1cc(-c2ccccc2)nc(SCc2ccccc2Cl)n1	.	.	.	.	-12%	.
COc1cccc(C(=O)N2CCC3(CC2)NC(=O)N(c2cccc(F)c2)N3)c1OC	.	.	.	.	3.2µM*	.
Cc1ccc(-c2cn3c(n2)CO[C@@H](CNCc2ccc(Cl)cc2)C3)cc1	.	.	.	.	13µM*	.
